PubChem BioAssay (NCATS)
Results filed as inconclusive are left out. Activity calls are given as the source filed them. Unless noted, the call rests on the fitted dose curve; in most records, active means well fitted curve in the direction sought with a large enough effect; inconclusive means small, poorly fitted or top-dose-only effect, or another doubt; inactive means no such curve, though single readings can be large; an effect the other way counts as inactive or inconclusive.

Key:
[1] = target: Lysosomal acid glucosylceramidase (Homo sapiens) (UniProt P04062); experiment: Glucocerebrosidase-p2 (AID 348; in the data active means potency below about 10 µM; further: potency means the concentration at half of the fitted maximal effect); conditions: purified GBA, blue fluorogenic substrate, 40 min
Procedure, shortened: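 Normal human glucocerebrosidase (0.2 nM) with blue fluorogenic substrate (80 uM final) in citrate/phosphate pH 5.9 with 10mM sodium taurocholate, 0.01% tween-20; 40 min RT, NaOH/glycine stop; fluorescence Ex 365/Em 440; AC50 from a titration from 0.6 nM upwards.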

[2] = target: Cytochrome P450 1A2 (Homo sapiens) (UniProt P05177); experiment: p450-cyp1a2 (AID 410; calls by dose curve; further: potency means the concentration at half of the fitted maximal effect); conditions: recombinant CYP1A2, luciferin-ME demethylation, luminescence; series mostly up to 57 µM
Procedure, shortened: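 Read-out is luminescence from luciferin produced by CYP1A2 demethylation of Luciferin-ME (100uM, at Km). Detection reagent stopped the 60 min NADPH-dependent reaction; signals were normalized to 57 uM furafylline.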

[3] = Stat Signaling Pathway (AID 446; active means well fitted curve in either direction with a large enough effect, not every such curve was filed as active;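 further: ME-180 cervical cancer cells given 40 pM IL-6 alongside compound; SIE-controlled beta-lactamase reporter measured as 460/530 nm FRET emission ratio; on the % scale 0 is the no-effect control and ±100 the full control effect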); conditions: ME-180 SIE beta-lactamase reporter, IL-6 stimulated, 5 h; at 7.69 µM (top of the series) unless noted
Procedure, shortened: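 Overnight-plated ME-180 cells bearing a STAT Inducible Element beta-lactamase reporter; 5 h co-exposure to compound and 40 pM IL-6; values normalized to 300 pM IL-6 and 125 nM JAK inhibitor controls.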

[4] = target: Glucocorticoid receptor (Homo sapiens) (UniProt P04150); experiment: GR-GFP Redistribution (AID 450;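 active means compounds whose dose series gives a full or clear partial fitted curve of increased nuclear translocation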; further: potency means the concentration at half of the fitted maximal effect); conditions: U2OS GR-GFP nuclear translocation, laser cytometry, 2 h
[5] = target: Glucocorticoid receptor (Homo sapiens) (UniProt P04150); experiment: GR-EFC Redistribution (AID 451; calls by dose curve; further: potency means the concentration at half of the fitted maximal effect); conditions: CHO-K1 GR-EFC translocation, beta-gal luminescence, 2 h
Procedure, shortened: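 Translocation of GR-ED fusion to nuclear EA restores b-gal, read by luminescence after 1 h room-temperature detection. Engineered CHO-K1 biosensor cells, 1,000/well, exposed 2 h at 37 C to titrations up to 46 uM final.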

[6] = target: Mitogen-activated protein kinase 10 (Mus musculus) (UniProt Q61831); experiment: JNK3 AlphaScreen Assay (AID 530; active means well fitted curve in either direction with a large enough effect, not every such curve was filed as active;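 further: kinase came from lysate of stimulated human HepG2 cells; signal reports phosphorylation of biotinylated GST-cJun 1-79 at Ser73 with 10 µM ATP; on the % scale 0 is the no-effect control and ±100 the full control effect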); conditions: JNK3 lysate, c-Jun phosphorylation; series mostly up to 57.1 µM
Procedure, shortened: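 Kinase buffer: 20 mM Tris-HCl pH 7.6, 10 mM MgCl2, 1 mM DTT, 0.1 mM Na3VO4, 0.01% Tween-20; ATP 10 uM. Substrate biotin-GST-cJun(1-79), enzyme from activated HepG2 lysates. Detection by Ser73 phospho-antibody AlphaScreen.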

[7] = target: 3',5'-cyclic-AMP phosphodiesterase 4B (Homo sapiens) (UniProt Q07343); experiment: qHTS Assay for Inhibitors of PDE-IV (AID 607; active means well fitted activation curve with a large enough effect in the main read-out, with a control signal flat, not every such curve was filed as active; further: % of control where 0% means no effect); conditions: HEK293 ACTOne CNG channel cells, membrane potential fluorescence; series mostly up to 22.9 µM
Procedure, shortened: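 Live HEK293 cells with a modified cyclic nucleotide-gated (CNG) channel report intracellular cAMP via membrane-potential dye fluorescence (ex 535/em 590 nm). Endogenous PDE-IV was targeted. Compounds were tested at up to 22.9 uM final; RO 20-1724 100 uM served as control.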

[8] = target: Cytochrome P450 3A4 (Homo sapiens) (UniProt P08684); experiment: qHTS Assay for Activators of Cytochrome P450 3A4 (AID 885); conditions: recombinant CYP3A4, Luciferin-PPXE luminescence, 60 min; series mostly up to 57.1 µM; further: nearly all actives have a fitted effect of over 65% in size
Procedure, shortened: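 Using 20nM recombinant human CYP3A4 in potassium phosphate (200mM), substrate Luciferin-PPXE at 25uM, luminescent luciferin detection followed a 60-min RT NADPH reaction; data scaled to 57 uM ketoconazole.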

[9] = qHTS Assay for Lipid Storage Modulators (AID 1519; calls by dose curve; further: potency means the concentration at half of the fitted maximal effect); conditions: Drosophila S3 cells, BODIPY lipid droplet/cell ratio, laser cytometry, cells loaded with oleic acid; for activity change, negative = inhibition: at 57.5 µM (top of the series)
Procedure, shortened: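 Cells seeded at 5,000 per well were treated with compounds over a concentration series and loaded with oleic acid (400 uM, as added). Lipid droplet fluorescence (488 nm excitation, 500-530 nm channel) was read by laser-scanning cytometry and normalized to 20 uM Triacsin C.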

[10] = target: Dual specificity protein kinase CLK4 (Homo sapiens) (UniProt Q9HAZ1); experiment: qHTS Assay for Inhibitors of CDC-like Kinase 4 (Kinase-Glo Assay) (AID 1770); conditions: recombinant Clk4, Kinase-Glo ATP depletion luminescence; series mostly up to 66.7 µM; further: nearly all actives have a fitted effect of over 65% in size; further: potency means the concentration at half of the fitted maximal effect
Procedure, shortened: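 25 nM Clk4 with 100 uM RS repeat peptide and 1 uM ATP (final) in Tris pH7.5, 10 mM MgCl2, 4.5 h at room temperature. Remaining ATP measured by Kinase-Glo luciferase luminescence.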

[11] = target: Dual specificity protein kinase CLK4 (Homo sapiens) (UniProt Q9HAZ1); experiment: qHTS Assay for Inhibitors of CDC-like Kinase 4 (ADP-Glo Assay) (AID 1771); conditions: recombinant CLK4, ADP-Glo luminescence; series mostly up to 80 µM; further: nearly all actives have a fitted effect of over 70% in size; further: potency means the concentration at half of the fitted maximal effect
Procedure, shortened: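 In this ADP-Glo format, 1 uM ATP and 100 uM RS peptide served as substrates for 25 nM Clk4 in Mg2+/EGTA/DTT/Triton buffer; reactions ran 1 hr at room temperature before luminescent ADP quantification.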

[12] = target: Dual specificity protein kinase CLK4 (Homo sapiens) (UniProt Q9HAZ1); experiment: qHTS Assay for Inhibitors of CDC-like Kinase 4 (ADP-FP Assay) (AID 1795); conditions: Transcreener ADP fluorescence polarization; series mostly up to 50 µM; further: nearly all actives have a fitted effect of over 60% in size; further: potency means the concentration at half of the fitted maximal effect
Procedure, shortened: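 Recombinant Clk4 (6.25 nM) phosphorylated 100 uM RS repeat peptide with 1 uM ATP in 25 mM Tris pH 7.5, 10 mM MgCl2, 0.5 mM EGTA, 2.5 mM DTT, 0.01% Triton X-100 for 1 h. ADP was detected by Transcreener ADP2 competitive fluorescence polarization after 30 min at room temperature.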

[13] = target: Ubiquitin carboxyl-terminal hydrolase 1 (Homo sapiens) (UniProt O94782); experiment: Inhibitors of USP1/UAF1: Pilot qHTS (AID 504865); conditions: purified USP1/UAF1, Ub-rhodamine cleavage fluorescence; series mostly up to 54.9 µM;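 further: rhodamine fluorescence freed from ubiquitin-rhodamine substrate followed over time; top concentration of the series differs between compounds; on the % scale 0 is the no-effect control and ±100 the full control effect; nearly all actives have a fitted effect of over 35% in size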
Procedure, shortened: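 USP1/UAF1 complex at 1 nM preincubated 15 min at room temperature with compound, then Ub-Rho substrate added at 150 nM final. Fluorescence (480/540 nm) read kinetically in 50 mM HEPES pH 7.8, 0.5 mM EDTA, 1 mM TCEP, 0.1 mg/ml BSA, 0.01% Tween-20.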

[14] = Primary qHTS for small molecule stabilizers of the endoplasmic reticulum resident proteome: Secreted ER Calcium Modulated Protein (SERCaMP) assay (AID 1508630); conditions: SH-SY5Y GLuc-SERCaMP (Gaussia luciferase released on ER calcium loss) secretion, thapsigargin, luminescence; series mostly up to 38.4 µM; further: on the % scale 0 is the no-effect control and ±100 the full control effect
Procedure, shortened: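 The SH-SY5Y reporter protocol was run at 3 concentrations up to 38.3 uM (primary) or 11 concentrations (follow-up): 16 h compound, 100 nM thapsigargin for 4 h, then extracellular luciferase luminescence.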

[15] = AP1 Signaling Pathway (AID 357; active means well fitted curve in either direction with a large enough effect, not every such curve was filed as active;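 further: ME-180 reporter cells stimulated with EGF at its EC50 level; on the % scale 0 is the no-effect control and ±100 the full control effect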); conditions: ME-180 (cervical carcinoma) AP-1-bla reporter, EGF-induced, beta-lactamase ratio, 5 h; at 7.69 µM (top of the series) unless noted
Procedure, shortened: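 A ratiometric CCF4 readout (405 nm excitation; 460 and 530 nm emission) quantified AP-1-driven beta-lactamase in ME-180 cells after 5 h with compound and EC50 EGF; AC50 values were derived for activators and inhibitors.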

[16] = NFAT Signaling Pathway (AID 444; active means well fitted curve in either direction with a large enough effect, not every such curve was filed as active); conditions: Jurkat NFAT-bla M1, carbachol, beta-lactamase ratio, 5 h; at 7.69 µM (top of the series) unless noted
Procedure, shortened: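 Read-out: CCF4 FRET ratio (460 nm/530 nm) after 1 h RT dye loading, used for %activity and AC50 from titration series. Cells: Jurkat NFAT-β-lactamase/M1 line, treated with compound plus 1 uM carbachol for 5 h, 37 °C.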

[17] = target: Cytochrome P450 2C9 (Homo sapiens) (UniProt P11712); experiment: qHTS Assay for Inhibitors and Substrates of Cytochrome P450 2C9 (AID 883); conditions: recombinant CYP2C9, luciferin-H luminescence, 60 min; series mostly up to 57.1 µM; further: on the % scale 0 is the no-effect control and ±100 the full control effect; nearly all actives have a fitted effect of over 60% in size
Procedure, shortened: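 Turnover of Luciferin-H (100uM, KM) by 10nM human CYP2C9 was measured over 60 min at 37C with NADPH regeneration; inhibitors and some substrates reduce luminescence. Data normalized to sulphaphenazole 57uM.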

[18] = measured here: cell count channel max response
[19] = measured here: lipid channel max response

Sequence of Ubiquitin carboxyl-terminal hydrolase 1 (Homo sapiens) (O94782 whole entry, looked up): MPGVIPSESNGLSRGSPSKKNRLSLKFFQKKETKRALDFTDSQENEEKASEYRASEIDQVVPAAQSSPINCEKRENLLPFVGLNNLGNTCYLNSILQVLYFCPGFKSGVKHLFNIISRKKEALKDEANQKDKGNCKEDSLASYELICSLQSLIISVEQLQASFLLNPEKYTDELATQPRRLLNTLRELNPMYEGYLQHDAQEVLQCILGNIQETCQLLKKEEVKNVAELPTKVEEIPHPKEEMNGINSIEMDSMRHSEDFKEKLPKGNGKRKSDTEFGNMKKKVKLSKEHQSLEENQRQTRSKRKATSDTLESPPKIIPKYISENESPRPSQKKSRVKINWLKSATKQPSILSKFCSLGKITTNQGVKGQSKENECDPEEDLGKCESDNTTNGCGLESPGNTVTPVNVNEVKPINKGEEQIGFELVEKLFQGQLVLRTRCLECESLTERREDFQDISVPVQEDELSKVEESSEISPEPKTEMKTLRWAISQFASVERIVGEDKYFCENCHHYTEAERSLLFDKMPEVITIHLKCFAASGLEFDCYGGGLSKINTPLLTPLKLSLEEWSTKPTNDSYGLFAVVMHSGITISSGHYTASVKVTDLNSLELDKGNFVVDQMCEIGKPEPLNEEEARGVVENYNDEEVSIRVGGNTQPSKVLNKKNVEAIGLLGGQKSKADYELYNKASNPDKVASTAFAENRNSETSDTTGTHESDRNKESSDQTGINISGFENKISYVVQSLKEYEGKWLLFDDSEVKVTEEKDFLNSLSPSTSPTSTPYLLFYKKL
Sequence of Glucocorticoid receptor (Homo sapiens) (P04150 whole entry, looked up, the tested form may be a part): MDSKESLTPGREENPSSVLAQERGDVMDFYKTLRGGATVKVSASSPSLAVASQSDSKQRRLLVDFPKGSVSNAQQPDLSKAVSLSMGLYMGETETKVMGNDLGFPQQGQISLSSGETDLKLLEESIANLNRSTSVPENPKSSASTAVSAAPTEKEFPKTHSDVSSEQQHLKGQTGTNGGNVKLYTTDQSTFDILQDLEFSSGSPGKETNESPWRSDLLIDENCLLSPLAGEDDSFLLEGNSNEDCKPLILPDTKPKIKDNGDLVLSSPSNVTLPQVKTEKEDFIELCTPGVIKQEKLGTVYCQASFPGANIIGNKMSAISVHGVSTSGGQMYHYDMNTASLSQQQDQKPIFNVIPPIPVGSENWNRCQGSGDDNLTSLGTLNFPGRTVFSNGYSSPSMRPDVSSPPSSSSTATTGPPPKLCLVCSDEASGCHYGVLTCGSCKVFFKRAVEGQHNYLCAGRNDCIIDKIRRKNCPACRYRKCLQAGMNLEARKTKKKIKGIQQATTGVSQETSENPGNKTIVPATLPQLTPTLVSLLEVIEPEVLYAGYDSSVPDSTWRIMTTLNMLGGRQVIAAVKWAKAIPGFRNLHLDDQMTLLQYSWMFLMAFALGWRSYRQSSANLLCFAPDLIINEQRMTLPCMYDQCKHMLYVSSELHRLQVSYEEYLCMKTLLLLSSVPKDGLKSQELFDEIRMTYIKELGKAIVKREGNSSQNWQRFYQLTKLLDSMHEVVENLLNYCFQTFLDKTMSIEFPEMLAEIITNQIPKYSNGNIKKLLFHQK
Sequence of Lysosomal acid glucosylceramidase (Homo sapiens) (P04062 whole entry, looked up): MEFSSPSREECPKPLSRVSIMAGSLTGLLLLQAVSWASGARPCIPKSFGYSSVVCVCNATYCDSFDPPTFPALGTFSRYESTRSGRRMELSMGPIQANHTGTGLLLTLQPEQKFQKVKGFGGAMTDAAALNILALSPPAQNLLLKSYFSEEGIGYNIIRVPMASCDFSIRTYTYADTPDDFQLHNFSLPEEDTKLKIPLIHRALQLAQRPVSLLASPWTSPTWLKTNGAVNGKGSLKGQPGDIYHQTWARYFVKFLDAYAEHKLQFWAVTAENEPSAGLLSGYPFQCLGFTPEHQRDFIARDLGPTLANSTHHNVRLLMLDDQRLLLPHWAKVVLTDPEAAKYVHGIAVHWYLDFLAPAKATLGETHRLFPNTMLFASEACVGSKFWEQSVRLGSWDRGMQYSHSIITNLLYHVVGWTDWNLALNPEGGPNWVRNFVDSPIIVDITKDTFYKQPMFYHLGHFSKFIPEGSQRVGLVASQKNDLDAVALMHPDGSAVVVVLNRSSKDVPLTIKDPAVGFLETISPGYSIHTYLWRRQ
Sequence of Dual specificity protein kinase CLK4 (Homo sapiens) (Q9HAZ1 whole entry, looked up): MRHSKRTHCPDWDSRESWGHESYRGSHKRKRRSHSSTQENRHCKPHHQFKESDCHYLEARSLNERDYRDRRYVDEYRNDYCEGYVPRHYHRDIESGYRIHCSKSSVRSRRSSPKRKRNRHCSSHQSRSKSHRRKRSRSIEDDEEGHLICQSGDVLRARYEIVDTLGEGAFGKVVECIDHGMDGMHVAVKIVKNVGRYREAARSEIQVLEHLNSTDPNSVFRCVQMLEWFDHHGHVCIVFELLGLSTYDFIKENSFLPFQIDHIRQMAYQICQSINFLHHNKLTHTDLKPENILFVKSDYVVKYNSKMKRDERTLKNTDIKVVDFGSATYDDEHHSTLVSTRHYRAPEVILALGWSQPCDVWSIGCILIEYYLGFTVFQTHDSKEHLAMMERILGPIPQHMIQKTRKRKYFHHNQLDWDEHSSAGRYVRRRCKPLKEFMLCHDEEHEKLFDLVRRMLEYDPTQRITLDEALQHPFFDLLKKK
Sequence of 3',5'-cyclic-AMP phosphodiesterase 4B (Homo sapiens) (Q07343 whole entry, looked up): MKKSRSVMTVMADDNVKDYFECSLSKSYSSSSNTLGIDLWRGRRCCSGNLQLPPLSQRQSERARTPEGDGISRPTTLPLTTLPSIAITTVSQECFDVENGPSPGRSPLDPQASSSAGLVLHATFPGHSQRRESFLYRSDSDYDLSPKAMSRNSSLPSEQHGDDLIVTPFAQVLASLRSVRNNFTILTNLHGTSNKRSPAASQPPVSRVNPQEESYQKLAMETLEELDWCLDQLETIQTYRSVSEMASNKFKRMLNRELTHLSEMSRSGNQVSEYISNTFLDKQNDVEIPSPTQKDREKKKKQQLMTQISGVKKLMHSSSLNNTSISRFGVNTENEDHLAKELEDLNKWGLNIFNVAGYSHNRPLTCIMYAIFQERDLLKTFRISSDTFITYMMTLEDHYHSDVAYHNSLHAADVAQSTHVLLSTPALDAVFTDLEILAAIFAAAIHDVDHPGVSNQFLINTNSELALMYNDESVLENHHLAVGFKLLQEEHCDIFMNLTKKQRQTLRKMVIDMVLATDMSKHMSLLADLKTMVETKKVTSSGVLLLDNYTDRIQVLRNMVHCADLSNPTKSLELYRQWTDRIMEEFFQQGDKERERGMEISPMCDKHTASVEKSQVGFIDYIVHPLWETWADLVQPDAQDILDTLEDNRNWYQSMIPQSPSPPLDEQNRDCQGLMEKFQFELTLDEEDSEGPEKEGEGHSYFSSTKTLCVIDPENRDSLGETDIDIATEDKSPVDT
Sequence of Cytochrome P450 1A2 (Homo sapiens) (P05177 whole entry, looked up): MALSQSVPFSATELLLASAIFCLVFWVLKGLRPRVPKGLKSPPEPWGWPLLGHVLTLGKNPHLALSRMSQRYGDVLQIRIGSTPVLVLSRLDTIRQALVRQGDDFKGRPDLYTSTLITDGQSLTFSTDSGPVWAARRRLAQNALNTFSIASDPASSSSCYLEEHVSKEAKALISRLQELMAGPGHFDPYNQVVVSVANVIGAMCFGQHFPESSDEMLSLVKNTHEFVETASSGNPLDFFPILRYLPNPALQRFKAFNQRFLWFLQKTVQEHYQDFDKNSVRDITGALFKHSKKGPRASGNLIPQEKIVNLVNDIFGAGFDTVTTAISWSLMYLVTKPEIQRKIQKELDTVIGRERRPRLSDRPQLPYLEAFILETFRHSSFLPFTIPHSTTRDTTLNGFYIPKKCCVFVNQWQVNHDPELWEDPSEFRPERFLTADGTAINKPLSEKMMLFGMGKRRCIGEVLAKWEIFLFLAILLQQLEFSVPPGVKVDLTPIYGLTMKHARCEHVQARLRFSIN
Sequence of Cytochrome P450 3A4 (Homo sapiens) (P08684 whole entry, looked up): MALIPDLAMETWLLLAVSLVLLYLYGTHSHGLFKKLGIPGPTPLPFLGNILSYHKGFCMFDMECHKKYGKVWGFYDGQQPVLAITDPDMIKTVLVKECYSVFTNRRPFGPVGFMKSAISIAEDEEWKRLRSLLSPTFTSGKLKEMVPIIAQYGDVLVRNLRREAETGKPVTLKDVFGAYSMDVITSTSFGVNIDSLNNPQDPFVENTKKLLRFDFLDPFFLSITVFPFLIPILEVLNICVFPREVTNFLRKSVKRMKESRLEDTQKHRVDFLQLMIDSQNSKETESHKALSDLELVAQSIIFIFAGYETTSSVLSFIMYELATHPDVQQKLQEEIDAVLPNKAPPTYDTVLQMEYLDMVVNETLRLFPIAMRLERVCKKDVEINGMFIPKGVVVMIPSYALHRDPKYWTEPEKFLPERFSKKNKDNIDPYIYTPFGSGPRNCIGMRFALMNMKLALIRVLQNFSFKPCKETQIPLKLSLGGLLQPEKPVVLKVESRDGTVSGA
Sequence of Cytochrome P450 2C9 (Homo sapiens) (P11712 whole entry, looked up): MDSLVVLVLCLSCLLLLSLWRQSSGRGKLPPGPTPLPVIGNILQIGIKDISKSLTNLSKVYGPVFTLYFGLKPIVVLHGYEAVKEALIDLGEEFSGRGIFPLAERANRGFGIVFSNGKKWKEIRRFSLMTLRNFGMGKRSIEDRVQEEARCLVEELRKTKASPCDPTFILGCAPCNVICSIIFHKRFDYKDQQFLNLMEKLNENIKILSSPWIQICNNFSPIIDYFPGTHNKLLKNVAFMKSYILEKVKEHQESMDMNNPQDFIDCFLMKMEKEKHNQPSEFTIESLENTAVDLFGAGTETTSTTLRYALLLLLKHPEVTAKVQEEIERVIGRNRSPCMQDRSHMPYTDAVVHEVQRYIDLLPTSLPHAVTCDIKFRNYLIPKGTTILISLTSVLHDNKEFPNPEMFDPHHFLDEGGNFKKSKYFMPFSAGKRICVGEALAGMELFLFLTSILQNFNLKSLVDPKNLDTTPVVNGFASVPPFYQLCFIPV

COCCNc1ncnc2ccc(-c3cccc(OC)c3)cc12
active: Potency [2] 0.794 µM | Potency [10] 0.708 µM | Potency [11] 0.562 µM | Potency [12] 0.501 µM
inactive: Potency [1] > 11.4 µM | activity, negative = inhibition [3] -27.4% | Potency [4] > 46 µM | Potency [5] > 46 µM | outcome [6] | Potency [7] | Potency [8] | activity change, negative = inhibition [9] -4.77% | Potency [13] | Potency [14]
-9.38%: max response [9, 18]
-14.2%: max response [9, 19]

COCCNc1ncncc1-c1ccccc1OC
inactive: Potency [1] > 11.4 µM | activity change, negative = inhibition [15] 0.174% | activity change, negative = inhibition [16] 6.41% | activity, negative = inhibition [3] 16.6% | Potency [4] > 46 µM | Potency [5] > 46 µM | outcome [6] | Potency [7] | activity change, negative = inhibition [9] 4.36% | Potency [10] | Potency [11] | Potency [12] | Potency [14]
16.6%: max response [9, 19]
20.6%: max response [9, 18]

COc1ccc(-c2nc3cnc(Nc4ccccc4)nc3n(C[C@H]3CCCO3)c2=O)cc1
active: Potency [9] 11.2 µM
2.79%: max response [9, 18]
inactive: Potency [1] > 11.4 µM | activity change, negative = inhibition [15] 26.1% | Potency [4] > 9.22 µM | Potency [5] > 46 µM | outcome [6] | Potency [10] | Potency [11] | Potency [12] | Potency [13] | Potency [14]
-87.2%: max response [9, 19]

O=c1c(-c2ccc(Cl)cc2)nc2cnc(N3CCOCC3)nc2n1-c1ccccc1
inactive: Potency [1] > 11.4 µM | Potency [4] > 9.22 µM | Potency [5] > 46 µM | outcome [6] | Potency [7] | Potency [17] | activity change, negative = inhibition [9] -3% | Potency [10] | Potency [11] | Potency [12] | Potency [13] | Potency [14]
active: Potency [2] 2 µM
25.3%: max response [9, 18]
19.1%: max response [9, 19]

O=c1c(-c2ccccc2)nc2cnc(Nc3ccccc3)nc2n1Cc1cccs1
8.31%: max response [9, 18]
inactive: Potency [1] > 11.4 µM | activity change, negative = inhibition [15] -15.4% | Potency [4] > 9.22 µM | outcome [6] | activity change, negative = inhibition [9] -3.34% | Potency [10] | Potency [11] | Potency [12] | Potency [13] | Potency [14]
4.81%: max response [9, 19]

O=c1c(-c2ccc(F)c(F)c2)nc2cncnc2n1C1CC1
inactive: Potency [1] > 11.4 µM | activity change, negative = inhibition [15] 3.77% | activity change, negative = inhibition [16] 7.2% | activity, negative = inhibition [3] -6.38% | Potency [4] > 9.22 µM | Potency [5] > 46 µM | Potency [7] | Potency [8] | activity change, negative = inhibition [9] 8.82% | Potency [10] | Potency [11] | Potency [12] | Potency [13] | Potency [14]
27.4%: max response [9, 19]
20.3%: max response [9, 18]
